The list is not random: actives were taken first. Their share in the collection is about 3.2%.
FMDV inh: foot and mouth disease virus antiviral activity. FMDV antiviral cell-based qHTS. Potency, µM (titrated, usually from 57.9 µM), for inactives: at the highest dose activity change, negative = inhibition, hits mostly inhibitors. hit rate 1.2% among 410,000. AID 1159524; calls by dose curve; tested in HEK293T cells; further: read-out not given here; nearly all actives have a fitted effect of over 45% in size
Lassa entry inh: inhibitors of Lassa virus binding or cell entry; Lassa virus pseudotype entry inhibition, cell reporter; Potency, µM (highest dose often 37.9 µM), for the others: top-dose activity change, negative = inhibition, hits mostly inhibitors; hit rate 1.2% among 300,000; AID 540256; calls by dose curve; tested in HEK293 cells; further: nearly all actives have a fitted effect of over 50% in size
Marburg entry inh: inhibitors of Marburg virus binding or cell entry. Marburg virus pseudotyped entry inhibition, cell reporter. Potency, µM (top dose mostly 37.8 µM), for inactives: top-dose activity change, negative = inhibition, hits mostly inhibitors. hit rate 1.8% among 300,000. AID 540276; calls by dose curve; tested in HEK293 cells
Vaccinia mCherry: vaccinia inhibition (mCherry reporter). Vaccinia virus mCherry reporter infection, fluorescence. Potency, µM (series often up to 36.5 µM), for the others: top-dose activity change, negative = inhibition, most hits filed as inhibitors. hit rate 0.63% among 310,000; calls by dose curve; tested in A549 cells; further: nearly all actives have a fitted effect of over 35% in size
Vaccinia Venus: inhibitors of vaccinia virus (Venus reporter); Vaccinia virus Venus reporter expression, fluorescence; Potency, µM (highest dose often 36.5 µM), inactives show at the highest dose activity change, negative = inhibition, most hits filed as inhibitors; hit rate 0.46% among 330,000; calls by dose curve; tested in A549 cells; further: nearly all actives have a fitted effect of over 30% in size
Active calls of the source: *; i = inactive; ? = inconclusive; . = no result given; ! = repeats disagree; [ ] = dose if it differs, or a comment. On the % scale 0 is the no-effect control and ±100 the full control effect; potency means the concentration at half of the fitted maximal effect.

SMILES	FMDV inh	Lassa entry inh	Marburg entry inh	Vaccinia mCherry	Vaccinia Venus
COc1ccc(CN2CCC(Cc3ccccc3)CC2)cc1OC	-7%	.	.	.	.
COc1ccc2[nH]c3c(N4CC(C)OC(C)C4)ncnc3c2c1 (configuration not stated)	-19%	10%	-29%	.	.
COc1cc(CCN2C(=O)NC(c3ccccc3)C(C(C)=O)=C2C)cc(OC)c1OC (configuration not stated)	.	.	6%[14.2 µM]	.	.
COc1ccc(Nc2nc(N)c3cc(OC)c(OC)cc3n2)cc1	-1%	19%[46.1 µM]	11µM*	-16%[7.34 µM]	-9%[7.34 µM]
COc1ccccc1NC(=O)Cn1c(C)cc(=O)c2cccc(OC)c21	7.1µM*	-19%	?	?	?
O=C(Nc1ccccc1-c1ccccc1)c1ccc(Cl)c([N+](=O)[O-])c1	-9%	23µM*	7.3µM*	20µM*	13µM*
COc1ccc(CN2CCN(C(=O)c3ccc(S(=O)(=O)N4CCCCCC4)cc3)CC2)cc1	20µM*	?	-5%	-4%	-15%
CC1CC(C)CN(CCOCCSc2ccccc2)C1 (configuration not stated)	-11%	9.2µM*	?	-3%	-18%
CCOC(=O)c1c(C)[nH]c(C(=O)OCc2ccccc2)c1C	23%	?	?	-8%	-17%
C(=C\c1ccnc2ccccc12)/c1ccc2c(c1)OCO2	.	.	.	-18%	-17%
Cc1nc2ccc(-c3nc4ccccc4o3)cc2[nH]1	6%	?	-17%	-15%	-9%
Cc1ccc(C(c2nnnn2CCc2ccccc2)N2CCC(C)CC2)cc1 (configuration not stated)	?	?	?	-24%	-21%
COc1ccc(-c2[nH]ncc2CN(C)Cc2nonc2C)c(OC)c1	-7%	.	.	.	.
C=CCn1c2ccccc2c(=O)c2cc(C#Cc3ccccn3)ccc21	32%	.	.	i	-13%
CCOC(=O)c1ccc(N2CCOCC2)c(NC(=O)c2c(-c3ccccc3)noc2C)c1	-13%	?	1.8µM*	-9%	-29%
OCCN1CCN(CC/C=C2/c3ccccc3Sc3ccc(Cl)cc32)CC1	-3%	.	.	-22%	?
Cc1ccc(NCc2cccc(B(O)O)c2)cc1	20%	.	.	?	-20%
COc1cc(/C=C2/SC(=S)N(CCC(=O)N3CCN(C)CC3)C2=O)cc(OC)c1OC	0%	.	.	10µM*	?
CCn1c(=O)c(C(=O)CN(C)Cc2cccc(OC)c2OC)c(N)n(Cc2ccccc2)c1=O	-17%	2%	?	-17%	-10%
CC(NC(=O)/C(C#N)=C/c1ccc(Cl)c([N+](=O)[O-])c1)c1ccccc1 (configuration not stated)	32µM*	?	?	.	.
CC1CCc2sc(C(=O)OCC(=O)NCc3ccccc3)cc2C1 (configuration not stated)	-15%	10µM*	-22%	-12%	-27%
O=C(Nc1cccc(N2CCC(NCc3cnn(-c4cccc(F)c4)c3)CC2)c1)c1ccncc1	-30%	.	.	-23%	-3%
COc1ccc(CCn2c(=S)[nH]c(=O)c3nccnc32)cc1OC	.	.	.	i	-20%
C=C(C)COc1ccc(-c2[nH]ncc2-c2ccccc2)c(O)c1	?	8.9µM*	?	.	?
O=C(CSc1nc2ccccc2[nH]1)Nc1cc(C(F)(F)F)ccc1N1CCOCC1	?	-27%	-17%	?	?
SMILES	FMDV inh	Lassa entry inh	Marburg entry inh	Vaccinia mCherry	Vaccinia Venus
COCCOC(=O)C1=C(C)NC(C)=C(C(=O)OC/C=C/c2ccccc2)C1c1cccc([N+](=O)[O-])c1 (configuration not stated)	?	8.2µM*	?	.	.
COc1cccc(N/C=C/C(=O)c2ccc(C)cc2)c1	-16%	.	.	.	.
CCOc1ccc(/C=C/C(=O)Nc2ccc3nc(N(CC)CC)cc(C)c3c2)cc1OC	-22%	?	11µM*	-20%	-13%
COCCNc1nc(Oc2ccc(NC(C)=O)cc2)c2sc(-c3ccccc3)cc2n1	-18%	.	.	-14%	?
Cc1ccsc1/C=N/Nc1ccc(C(=O)O)cc1	8.9µM*	.	.	.	.
COC(=O)[C@@]12C[C@@H](CC(=O)N3CCC(c4ccccc4)CC3)C(=O)N(Cc3cccc4ccccc34)C1=CCC(C)(C)C2	-3%	.	.	?	-21%
Cc1[nH]c2ccc(F)cc2c(=O)c1SC(F)(F)[C@@H](F)C(F)(F)F	.	.	-14%	.	.
CCN1C(=O)[C@H]2[C@@H](c3ccc(-c4ccc(C(C)=O)cc4)cc3)N3CCCC[C@@]3(C(=O)OC)[C@H]2C1=O	0%	.	.	-6%	?
CCOc1ccc(C(=O)N2CCc3cc(OC)c(OC)cc3C2COc2ccc3c(C)cc(=O)oc3c2)cc1OCC (configuration not stated)	-26%	6%[46.1 µM]	?	-17%	-10%
C=CCN1C[C@@H](C)N(C(c2ccc(C(=O)N(CC)CC)cc2)c2cccc(OC)c2)C[C@@H]1C (some centres not stated)	-30%	.	.	-6%	-18%
O=C1C(=C(c2ccccc2)N2CCOCC2)Cc2ccccc21	8.9µM*	.	.	?	11µM*
CN1CCc2c(sc(NC(=O)c3ccc([N+](=O)[O-])o3)c2C(N)=O)C1	-6%	?	?	?	2.2µM*
Cc1ccc(S(=O)(=O)N(CC(=O)Nc2cccc(N(C)S(C)(=O)=O)c2)c2ccc(Cl)c(Cl)c2)cc1	.	?	16µM*	-22%	-27%
CCCCCN1C(=O)c2cc(OC)ccc2[C@@]2(C(=O)OCC)Cc3cc(OC)ccc3[C@@H]12	3.2µM*	.	.	?	?
Cc1cc(C)cc(N(CC(=O)NC2CCCCC2)C(=O)CCCC(=O)Nc2ccccn2)c1	19%	?	?	-12%	-14%
COc1ccc(C(=O)CSc2nnc(CNc3nc(-c4ccccc4)cs3)n2C)cc1	40µM*	-29%	?	.	-26%
CC(=O)Nc1nc(C)c(-c2csc(Nc3ccccn3)n2)s1	6%	-26%	?	?	?
CCn1c(/C=C/Nc2ccccc2)[n+](CC)c2cc(Cl)c(Cl)cc21	-18%	?	13µM*	-11%	-23%
COc1ccc(OC)c(-c2csc(NC(=O)Cc3ccccc3OC)n2)c1	47%	7.9µM*	?	-23%	?
CC(=O)OCCn1c2nc(=O)[nH]c(=O)c-2nc2cc(C)c(C)cc21	-9%	.	.	.	.
COc1ccc(CCN2C(=O)CS/C2=N\NC(=O)c2ccc(C(C)(C)C)cc2)cc1OC	32µM*	-24%	-26%	-27%	-28%
C=CCn1c(=NC(=O)C2COc3ccccc3O2)sc2cc(S(N)(=O)=O)ccc21 (configuration not stated)	32µM*	2%	13%	-19%	-26%
COc1ccccc1CNC(=O)CCC1N=C2c3ccccc3N=C(SCC(N)=O)N2C1=O (configuration not stated)	-19%	-4%[46.1 µM]	.	?	-21%
O=C(Nc1ccc(N2CCN(C(=O)c3ccccc3)CC2)cc1)c1cc([N+](=O)[O-])ccc1N1CCOCC1	-23%	6%	0.63µM*	i	-19%
COc1ccc2nc(NC(=O)C3CCN(S(=O)(=O)c4cccs4)CC3)sc2c1	14µM*	15µM*	?	?	?
O=C(N/C(=C/c1ccc(Cl)cc1)c1nc2ccccc2[nH]1)c1ccco1	29%	9%	?	-3%	?
CCOC(=O)/C(=C/c1c(C)n(C)c2ccc([N+](=O)[O-])cc12)C(C)=O	13µM*	-13%	?	i	-6%
Cc1ccc(N2NC(=O)/C(=C\c3cc4c(cc3[N+](=O)[O-])OCO4)C2=O)cc1C	13µM*	-7%	5%	i	-10%

Screening results deposited in PubChem by National Center for Advancing Translational Sciences (NCATS).
